This is a sample that favours compounds with a hit; in the whole collection about 8% have one here.
MCF10A rerep: A quantitative high throughput screen for small molecules that induce DNA re-replication in MCF 10a normal breast cells. Potency, µM (highest dose often 46.1 µM), for inactives: top-dose activity, positive = re-replication, usual class: activators. 2.9% of 350,000 active. MCF 10A DNA re-replication, Hoechst nuclear intensity, 48 h. AID 624296, 2012; further: % of control where 0% means no effect; nearly all actives have a fitted effect of over 50% in size
HT1080NT lethal: qHTS for induction of synthetic lethality in tumor cells producing 2HG: qHTS for the HT-1080-NT fibrosarcoma cell line; HT-1080-NT fibrosarcoma viability, CellTiter-Glo ATP luminescence, 48 h; Potency, µM (top dose mostly 46.1 µM), inactives show at the top dose activity, negative = less viability, usual class: cytotoxic; 1.6% of 360,000 active;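 further: NT is the 2HG producing partner of a matched IDH1 knockdown line; 0% = DMSO-treated cells and -100% = media-only wells without cells; nearly all actives have a fitted effect of over 55% in size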
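HT-1080-NT fibrosarcoma cells (2HG-overproducing), 750 cells/well in RPMI with 5% FBS, dosed after 2 h and incubated 48 h at 37C. CellTiter-Glo luminescence normalized to DMSO and no-cell wells; concentration-response curves fitted and classed.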
SW480 rerep: A quantitative high throughput screen for small molecules that induce DNA re-replication in SW480 colon adenocarcinoma cells; SW480 DNA re-replication, Hoechst DNA content imaging, 48 h; Potency, µM (top dose mostly 46.1 µM), for inactives: at the top dose re-replication activation, most hits filed as activators; 1.8% of 340,000 active; AID 624297, 2012; further: % of control where 0% means no effect; nearly all actives have a fitted effect of over 55% in size
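Hoechst fluorescence of nuclei (405 nm excitation, 500-530 nm emission) measured by plate-scanning imager after 48 hr compound exposure at 37 C; re-replication scored as increased number of nuclei with elevated intensity.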
KB-V1 cytotox: qHTS assay for MDR1-selective chemotherapeutics: Primary screen using the drug-selected MDR subline cells KB-V1; KB-V1 MDR cells viability, CellTiter-Glo, 72 h; AID 1347076, 2019; Potency, µM (doses to about 46.1 µM), actives largely listed as cytotoxic; 3.4% of 400,000 active; further: on the % scale 0 is the no-effect control and ±100 the full control effect; nearly all actives have a fitted effect of over 60% in size
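qHTS viability screen in drug-selected KB-V1 MDR cells: 72 h compound treatment at 37 degrees C, ATP luminescence end point.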
HT1080 IDH1KD tx: qHTS for induction of synthetic lethality in tumor cells producing 2HG: qHTS for the HT-1080-IDH1KD cell line; HT-1080 IDH1 knockdown viability, ATP luminescence, 48 h; Potency, µM (doses to about 46.1 µM), for inactives: at the top dose activity, negative = toxicity, actives largely listed as cytotoxic; 2% of 360,000 active;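 further: 0% = DMSO wells and -100% = cell-free medium wells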
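In this qHTS, HT-1080 cells depleted of IDH1 are exposed for 48 h at 37 °C to compound titrations. Toxicity is scored from CellTiter-Glo luminescence, with DMSO as full viability and medium alone as none.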
KB-3-1 tox: qHTS assay for MDR1-selective chemotherapeutics: Primary screen using the parental adenocarcinoma cell KB-3-1 | 1.4% of 400,000 active | KB-3-1 viability, CellTiter-Glo ATP luminescence, 72 h | AID 1347075, 2019 | Potency, µM (top dose mostly 46.1 µM), hits mostly cytotoxic; further: on the % scale 0 is the no-effect control and ±100 the full control effect; nearly all actives have a fitted effect of over 60% in size
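Screening of KB-3-1 cells (DMEM, 10% FBS, phenol-red free) ran from lowest to highest compound concentration; after 72 h at 37 °C viability was read luminescently and curves fitted.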
Active calls of the source: *; i = inactive; u = inconclusive; x = no result given; ! = not confirmed by another sample; [ ] = remark or other dose. The call rests on the fitted dose curve; in most records, active means well fitted curve in the direction sought with a large enough effect; inconclusive means small, poorly fitted or top-dose-only effect, or another doubt; inactive means no such curve, though single readings can be large; an effect the other way counts as inactive or inconclusive. Potency means the concentration at half of the fitted maximal effect.

SMILES	MCF10A rerep	HT1080NT lethal	SW480 rerep	KB-V1 cytotox	HT1080 IDH1KD tx	KB-3-1 tox
O=C(C1CCN(c2ncnc3c2nc2n3CCCCC2)CC1)N1CCN(c2cccc(Cl)c2)CC1	-5%	u	0%	i	-28%	u
O=[N+]([O-])c1cc(S(=O)(=O)NCCCN2CCOCC2)ccc1Cl	16µM*	0%	u	i	-4%	i
CCN(CC)CCOc1ccc(Cc2ccccc2)cc1	24µM*	x	-1%	x	x	x
COc1ccccc1N1CCN(CC(=O)Nc2c(C)n[nH]c2C)CC1	-3%	7%	-10%	u	5%	i
Cc1cc(C(=O)O)ccc1-c1ccc(/C=N/n2cnnc2)o1	-5%	1%	-8%	i	1%	i
Cc1ccc(Nc2nc(-c3ccccc3)nc3ccccc23)cc1	x	x	x	u	x	i
Cc1nn(Cc2ccc(Cl)cc2)c(C)c1NC(=O)Cn1nc([N+](=O)[O-])c(Cl)c1C	u	u	7%	i	-25%	u
COc1ccc(-c2csc(N(CCCN(C)C)C(=O)c3ccccc3Cl)n2)cc1	u	21µM*	u	u	18µM*	16µM*
COc1ccc(NC(=O)Nc2ccccc2SC)cc1	-4%	-21%	-7%	i	-18%	i
CN(C(=O)c1ccc2c(c1)CCN2S(C)(=O)=O)c1ccccc1	0%	20%	17%	i	16%	i
COc1ccc(-n2nc([N+](=O)[O-])c(=NCc3cccnc3)n2O)cc1	-6%	1%	-7%	21µM*	0%	i
CN1CCN(c2nc(-c3cccs3)cc(C(F)(F)F)n2)CC1	u	4%	9%	16µM*	9%	i
CCC(=O)N1c2ccccc2C(C)(c2ccccc2)CC1(C)C (stereo unspecified)	x	x	x	i	x	i
CCCCCCCCCC[n+]1cccc2cc(Cl)ccc21	x	x	x	i	x	5.2µM*
CC(CC1CC(C)(C)OC1=O)C(=O)Nc1ccc([N+](=O)[O-])cc1 (stereo unspecified)	-1%	6%	1%	i	6%	i
CCC(CC)NC(=O)c1cccc(Br)c1	0%	1%	-1%	u	-6%	i
COC(CNC(=O)C1CCCN1C(=O)OCc1ccccc1)OC (stereo unspecified)	-3%	15%	-12%	i	3%	i
CCOC(=O)C1CCCN(C(=O)c2ccc(C(=O)c3ccccc3)cc2)C1 (stereo unspecified)	15%	-6%	-9%	i	0%	i
CC(=O)c1c(OC(=O)c2ccco2)c2ccccc2n1C	-3%	1%	11%	i	10%	i
O=C(COC(=O)C1CC2CCCC(C1)C2=O)c1cccc(Br)c1 (stereo unspecified)	-6%	0%	-6%	i	8%	i
O=C(C=Cc1ccccc1)c1cccs1	u	7%	u	u	-16%	u
CCOC(=O)N1CCc2c(sc3c2c(=O)n(Cc2ccccc2)c(=O)n3Cc2ccc(C)cc2)C1	-1%	2%	-1%	i	11%	i
Cc1ccc2nc(-c3ccc(NS(=O)(=O)c4ccc(F)cc4)cc3)sc2c1	15µM*	u	u	i	u	i
Cn1cc(C(=O)c2ccc(Cl)cc2Cl)cc1C(=O)N/N=C(\N)COc1ccc(Cl)cc1Cl	u	u	9.2µM*	u	u	18µM*
COc1cc(-c2c(-c3ccsc3)sc3ccccc23)cc(OC)c1OC	u	-13%	-3%	i	-9%	i
SMILES	MCF10A rerep	HT1080NT lethal	SW480 rerep	KB-V1 cytotox	HT1080 IDH1KD tx	KB-3-1 tox
CN(C)/C=C1/C=C(C=O)OC1=O	3%	4%	2%	u	-1%	i
CC(C)OC(=O)c1sc2nc(-c3ccccc3)ccc2c1N	u	-6%[9.24 µM]	5.8µM*	i	0%	i
Cc1ccc(C(=O)Nc2cccc([N+](=O)[O-])c2)cc1S(=O)(=O)Nc1ccc(C(=O)O)cc1	u	9%	1%	i	5%	i
CCc1nc2c(OCc3cc(Cl)cc(Cl)c3)cccn2c1N(C=O)Cc1ccccc1	x	u	x	21µM*	u	u
Cc1ccc(Cl)cc1NC(=S)NCCCSC1CCCCC1	u	-30%	15%	u	18µM*	u
COCc1cc(C)nc(OCC(=O)N/N=C/c2ccc(-c3cc([N+](=O)[O-])ccc3C)o2)c1C#N	8%	1%	0%[9.22 µM]	i	-28%	i
CNC(=O)c1ccsc1NC(=O)c1sc2ccccc2c1Cl	29µM*	u	u	i	-16%	i
COc1cccc(C(=O)N2CCC[C@H]2C(=O)N2CCC[C@H]2C(=O)NCc2ccc(F)cc2F)c1	x	11%	x	i	7%	i
Clc1ccccc1CSC1=NCCCN1	-2%	7%	0%	i	2%	i
Cc1ccc(-c2nc3cccnc3s2)cc1NS(=O)(=O)c1cccs1	16µM*	-14%	-1%	i	-9%	i
CCOC(=O)C1CCCN(CC(O)COc2cccc(C)c2)C1 (stereo unspecified)	3%	9%	0%	i	15%	i
O=C(Nc1cccc(-c2cccc(Cl)c2)c1)C1CCN(Cc2ccc(CO)o2)CC1	17%	16µM*	u	i	16µM*	u
COc1cc(S(=O)(=O)N(Cc2cccs2)CC2CCCO2)ccc1-n1cnnn1 (stereo unspecified)	12%	6%	2%	u	10%	i
Cc1ccc(Nc2nc(-c3ccncc3)nc3ccccc23)cc1	9.2µM*	-10%	55%	i	1%	i
Cc1cc(=O)oc2cc(OCC(=O)NCCc3c[nH]c4ccc(F)cc34)ccc12	14%	5%	13µM*	u	13%	i
C=CCn1c(SCc2csc(-c3ccc(Cl)cc3)n2)nnc1-c1ccccc1OC	u	-19%	x	21µM*	u	u
